Set-up in all cases: scale not given: direction of the effect not stated beside the values
The target in test [1] is Protein translocase subunit SecA (Escherichia coli (strain K12)) (UniProt P10408). The experiment in a line: Assay to Identify E. coli SecA ATPase Inhibitors. It is filed as functional. The settings on record: 30 µM.
The target of test [2] is T1, Ubiquitin-activating enzyme e1, putative (Leishmania donovani (strain BPK282A1)) (UniProt E9BSI1).
T1 sequence (whole entry): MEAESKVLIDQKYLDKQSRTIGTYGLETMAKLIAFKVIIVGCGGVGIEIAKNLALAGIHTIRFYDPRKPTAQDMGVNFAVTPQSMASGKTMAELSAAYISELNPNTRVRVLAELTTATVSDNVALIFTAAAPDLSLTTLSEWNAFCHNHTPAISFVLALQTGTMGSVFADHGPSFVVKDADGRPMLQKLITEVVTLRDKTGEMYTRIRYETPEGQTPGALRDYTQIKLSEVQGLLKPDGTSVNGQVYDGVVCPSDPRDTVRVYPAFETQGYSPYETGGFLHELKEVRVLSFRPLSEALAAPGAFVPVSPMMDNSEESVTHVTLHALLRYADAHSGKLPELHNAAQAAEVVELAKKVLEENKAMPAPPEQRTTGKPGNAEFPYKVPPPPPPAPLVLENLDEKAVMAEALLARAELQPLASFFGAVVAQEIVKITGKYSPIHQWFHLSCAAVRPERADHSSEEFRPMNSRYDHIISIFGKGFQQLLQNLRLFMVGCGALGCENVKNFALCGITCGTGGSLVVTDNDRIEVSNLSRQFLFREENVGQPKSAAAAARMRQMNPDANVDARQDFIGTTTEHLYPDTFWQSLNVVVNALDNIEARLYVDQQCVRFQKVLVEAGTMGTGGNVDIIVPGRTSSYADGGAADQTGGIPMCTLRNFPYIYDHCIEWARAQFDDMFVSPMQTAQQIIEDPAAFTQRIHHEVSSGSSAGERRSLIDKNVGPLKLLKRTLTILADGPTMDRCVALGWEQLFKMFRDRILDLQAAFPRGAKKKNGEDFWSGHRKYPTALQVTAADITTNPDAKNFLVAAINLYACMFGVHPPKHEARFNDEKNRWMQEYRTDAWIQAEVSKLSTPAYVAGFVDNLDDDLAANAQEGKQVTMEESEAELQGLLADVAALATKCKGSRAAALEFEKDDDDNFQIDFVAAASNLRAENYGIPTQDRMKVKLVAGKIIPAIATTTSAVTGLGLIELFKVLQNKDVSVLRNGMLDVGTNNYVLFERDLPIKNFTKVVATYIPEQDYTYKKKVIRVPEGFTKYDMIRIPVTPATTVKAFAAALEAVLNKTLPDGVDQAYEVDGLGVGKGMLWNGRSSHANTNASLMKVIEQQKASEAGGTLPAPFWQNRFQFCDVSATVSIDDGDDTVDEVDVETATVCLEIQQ
The test is described as follows: Leishmania donovani Ubiquitin Activating Enzyme (LdE1). It is filed as functional. Conditions: 30 µM.

Test [3] concerns the target AMP-activated protein kinase, AMPK (Homo sapiens) (UniProt P54646+O43741+P54619+Q9UGJ0+Q9Y478+Q13131+Q9UGI9). The experiment in a line: AMP-dependent Kinase enzyme assay. An in vitro enzyme assay that detects ADP turnover that is directly proportional to AMPK activity. This uses naive AMPK that is activated during the assay with MK-8722. Format: functional. The settings on record: 30 µM.

Test [4] concerns the target Sialic acid-binding Ig-like lectin 9 (Homo sapiens) (UniProt Q9Y336). The experiment in a line: Hs-Siglec9 ALPHAscreen SOP 20170721. The settings on record: 10 µM. A general note: Alpha assays give light when donor and acceptor beads are brought close together.
In a further test the test system is Trypanosoma cruzi. The test is described as follows: Trypanosoma cruzi phosphomannomutase and mannose-1-phosphate guanylyltransferase assay. It is filed as functional. Conditions: 10 µM.
Test [5] addresses T2, Arginase-2, mitochondrial (Homo sapiens) (UniProt P78540).
T2 sequence (whole entry): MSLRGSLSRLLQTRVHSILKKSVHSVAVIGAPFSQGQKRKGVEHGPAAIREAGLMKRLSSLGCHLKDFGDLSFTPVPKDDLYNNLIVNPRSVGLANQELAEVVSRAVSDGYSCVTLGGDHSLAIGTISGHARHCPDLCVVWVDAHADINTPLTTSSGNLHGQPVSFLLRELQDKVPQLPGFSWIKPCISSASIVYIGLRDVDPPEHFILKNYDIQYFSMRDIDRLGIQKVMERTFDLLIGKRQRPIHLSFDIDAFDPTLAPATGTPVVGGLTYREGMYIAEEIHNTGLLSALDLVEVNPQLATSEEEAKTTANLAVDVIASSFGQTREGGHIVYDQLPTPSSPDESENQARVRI
The experiment in a line: in vitro enzyme assay to detect the production of urea directly proportional to the activity of Arginase II. Further: in the data most compounds retested in dose-response had high values. Format: functional. The settings on record: 33.3 µM.

Test [6] deals with T3, Proteasome subunit beta (Trypanosoma cruzi) (UniProt O96673).
T3 sequence (whole entry): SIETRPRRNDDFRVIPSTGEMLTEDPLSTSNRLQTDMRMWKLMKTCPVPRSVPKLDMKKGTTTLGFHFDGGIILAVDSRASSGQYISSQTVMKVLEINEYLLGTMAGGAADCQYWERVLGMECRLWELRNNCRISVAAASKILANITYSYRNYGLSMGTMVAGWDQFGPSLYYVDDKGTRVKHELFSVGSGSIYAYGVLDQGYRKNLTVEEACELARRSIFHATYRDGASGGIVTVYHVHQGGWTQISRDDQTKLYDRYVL
The test is described as follows: Trypanosoma cruzi proteasome chymotrypsin-like activity (TcProtChymo) assay. Further: in the data most compounds retested in dose-response had high values. Format: functional. Conditions: 9.37 µM.

For the next test, the species on record is Homo sapiens. The test is described as follows: To identify inhibition of the IFN signalling (Jak-Stat) pathway via expression of an eGFP reporter gene under the control of an IFN-stimulated response element (ISRE) containing MxA promoter. It is filed as functional. The settings on record: 30 µM. For orientation: Reporter assays use an easily measured gene product as a stand-in for the process of interest.

Test [7] has as its target T4, Tyrosyl-tRNA synthetase, putative (Trypanosoma cruzi (strain CL Brener)) (UniProt Q4DSP6).
T4 sequence (whole entry): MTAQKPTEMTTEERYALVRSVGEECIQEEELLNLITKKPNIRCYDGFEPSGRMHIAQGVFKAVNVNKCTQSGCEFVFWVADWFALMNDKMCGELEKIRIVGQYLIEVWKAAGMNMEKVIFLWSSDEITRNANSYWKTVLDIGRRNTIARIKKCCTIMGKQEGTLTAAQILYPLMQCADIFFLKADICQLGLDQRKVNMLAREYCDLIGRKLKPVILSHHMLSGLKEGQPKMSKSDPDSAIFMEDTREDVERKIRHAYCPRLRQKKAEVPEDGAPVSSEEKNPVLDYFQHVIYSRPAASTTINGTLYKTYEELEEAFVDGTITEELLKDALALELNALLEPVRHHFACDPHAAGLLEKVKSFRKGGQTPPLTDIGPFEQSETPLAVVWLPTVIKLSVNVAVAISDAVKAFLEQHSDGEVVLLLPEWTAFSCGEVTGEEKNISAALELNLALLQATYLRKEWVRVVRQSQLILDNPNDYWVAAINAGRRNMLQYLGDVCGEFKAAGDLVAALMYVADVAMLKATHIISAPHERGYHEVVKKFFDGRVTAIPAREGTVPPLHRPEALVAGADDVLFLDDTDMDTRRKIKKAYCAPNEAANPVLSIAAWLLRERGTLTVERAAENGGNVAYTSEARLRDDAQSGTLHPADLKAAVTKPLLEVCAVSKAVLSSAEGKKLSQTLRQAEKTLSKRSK
The test is described as follows: Trypanosoma cruzi tyrosyl tRNA synthetase (TcYRS) _High Tyrosine SOP. Further: in the data most compounds retested in dose-response had high values. Format: functional. The settings on record: 30 µM.

For test [8], the target named is T4, Tyrosyl-tRNA synthetase, putative (Trypanosoma cruzi (strain CL Brener)). The experiment in a line: Trypanosoma cruzi tyrosyl tRNA synthetase (TcYRS) SOP. Conditions: 30 µM. Format: functional.
In test [9] the target is Chromo domain-containing protein 1 (Saccharomyces cerevisiae (strain ATCC 204508 / S288c) (Baker's yeast)) (UniProt P32657). The test is described as follows: ScCHD-1 Enzyme Inhibition Assay. Further: in the data most compounds retested in dose-response had high values. Format: functional. The settings on record: 30 µM.

Each structure is given as a SMILES string. For some of these results: Measured potencies and affinities stand elsewhere.

Chromo domain-containing protein 1 (Saccharomyces cerevisiae (strain ATCC 204508 / S288c) (Baker's yeast)), sequence (P32657 whole entry, the tested form may be a part): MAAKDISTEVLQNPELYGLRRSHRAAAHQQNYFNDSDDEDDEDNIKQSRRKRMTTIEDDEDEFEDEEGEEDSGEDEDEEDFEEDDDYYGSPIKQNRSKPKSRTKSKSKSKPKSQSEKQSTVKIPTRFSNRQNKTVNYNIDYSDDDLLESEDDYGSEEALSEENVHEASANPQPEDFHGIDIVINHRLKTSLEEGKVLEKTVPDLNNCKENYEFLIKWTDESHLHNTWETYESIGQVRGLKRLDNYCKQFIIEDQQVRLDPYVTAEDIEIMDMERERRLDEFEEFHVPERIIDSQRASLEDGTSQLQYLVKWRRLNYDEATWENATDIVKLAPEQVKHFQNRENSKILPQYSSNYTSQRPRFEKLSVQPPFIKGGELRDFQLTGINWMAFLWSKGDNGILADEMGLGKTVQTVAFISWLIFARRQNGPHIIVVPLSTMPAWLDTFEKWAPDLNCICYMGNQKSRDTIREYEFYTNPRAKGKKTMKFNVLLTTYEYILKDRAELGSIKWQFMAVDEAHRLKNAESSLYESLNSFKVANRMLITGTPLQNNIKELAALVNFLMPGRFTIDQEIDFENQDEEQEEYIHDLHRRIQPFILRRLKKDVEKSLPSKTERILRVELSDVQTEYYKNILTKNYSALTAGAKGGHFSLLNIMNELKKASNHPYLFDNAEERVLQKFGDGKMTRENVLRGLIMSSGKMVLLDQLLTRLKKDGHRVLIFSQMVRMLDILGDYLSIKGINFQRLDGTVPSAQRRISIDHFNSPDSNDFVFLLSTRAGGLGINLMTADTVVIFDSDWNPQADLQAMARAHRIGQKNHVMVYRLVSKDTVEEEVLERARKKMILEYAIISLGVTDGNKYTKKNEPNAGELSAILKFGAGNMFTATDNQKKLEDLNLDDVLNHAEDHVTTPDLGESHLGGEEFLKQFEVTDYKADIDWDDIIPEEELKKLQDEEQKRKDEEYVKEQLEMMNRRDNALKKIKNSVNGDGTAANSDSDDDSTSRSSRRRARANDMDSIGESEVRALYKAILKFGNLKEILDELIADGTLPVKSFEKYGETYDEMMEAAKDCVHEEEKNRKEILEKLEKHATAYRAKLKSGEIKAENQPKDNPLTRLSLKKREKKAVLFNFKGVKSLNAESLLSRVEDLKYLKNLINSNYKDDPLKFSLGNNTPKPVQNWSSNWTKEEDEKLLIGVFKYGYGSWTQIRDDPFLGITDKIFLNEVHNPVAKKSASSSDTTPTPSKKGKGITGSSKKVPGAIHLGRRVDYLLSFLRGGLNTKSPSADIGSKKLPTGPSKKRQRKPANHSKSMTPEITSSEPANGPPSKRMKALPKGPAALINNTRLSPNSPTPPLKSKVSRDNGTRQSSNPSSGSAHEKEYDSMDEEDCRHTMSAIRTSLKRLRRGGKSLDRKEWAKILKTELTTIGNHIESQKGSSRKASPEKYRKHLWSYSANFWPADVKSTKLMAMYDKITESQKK
Protein translocase subunit SecA (Escherichia coli (strain K12)), sequence (P10408 whole entry): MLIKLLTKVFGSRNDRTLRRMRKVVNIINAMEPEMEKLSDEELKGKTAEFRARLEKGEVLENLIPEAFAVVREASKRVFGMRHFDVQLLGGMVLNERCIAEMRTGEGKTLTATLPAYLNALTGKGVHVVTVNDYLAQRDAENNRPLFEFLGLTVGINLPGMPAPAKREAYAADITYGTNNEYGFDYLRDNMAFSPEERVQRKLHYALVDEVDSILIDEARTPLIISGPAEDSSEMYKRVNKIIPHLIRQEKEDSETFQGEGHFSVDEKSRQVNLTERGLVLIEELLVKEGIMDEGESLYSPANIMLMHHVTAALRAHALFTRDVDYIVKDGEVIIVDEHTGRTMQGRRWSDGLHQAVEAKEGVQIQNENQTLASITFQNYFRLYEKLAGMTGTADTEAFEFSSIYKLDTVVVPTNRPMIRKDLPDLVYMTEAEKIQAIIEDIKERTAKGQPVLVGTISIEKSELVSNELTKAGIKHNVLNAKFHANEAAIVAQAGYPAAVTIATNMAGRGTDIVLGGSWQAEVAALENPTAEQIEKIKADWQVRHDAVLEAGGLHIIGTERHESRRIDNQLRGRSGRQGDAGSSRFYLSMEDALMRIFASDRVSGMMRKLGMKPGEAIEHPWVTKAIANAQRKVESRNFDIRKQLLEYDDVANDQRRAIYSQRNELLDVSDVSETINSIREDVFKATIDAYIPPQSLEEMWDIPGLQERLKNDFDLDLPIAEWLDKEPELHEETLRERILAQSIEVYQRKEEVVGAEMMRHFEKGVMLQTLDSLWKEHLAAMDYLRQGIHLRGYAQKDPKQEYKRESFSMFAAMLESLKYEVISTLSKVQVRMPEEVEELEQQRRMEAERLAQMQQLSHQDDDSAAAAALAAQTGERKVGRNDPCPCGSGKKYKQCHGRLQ
Sialic acid-binding Ig-like lectin 9 (Homo sapiens), sequence (Q9Y336 whole entry): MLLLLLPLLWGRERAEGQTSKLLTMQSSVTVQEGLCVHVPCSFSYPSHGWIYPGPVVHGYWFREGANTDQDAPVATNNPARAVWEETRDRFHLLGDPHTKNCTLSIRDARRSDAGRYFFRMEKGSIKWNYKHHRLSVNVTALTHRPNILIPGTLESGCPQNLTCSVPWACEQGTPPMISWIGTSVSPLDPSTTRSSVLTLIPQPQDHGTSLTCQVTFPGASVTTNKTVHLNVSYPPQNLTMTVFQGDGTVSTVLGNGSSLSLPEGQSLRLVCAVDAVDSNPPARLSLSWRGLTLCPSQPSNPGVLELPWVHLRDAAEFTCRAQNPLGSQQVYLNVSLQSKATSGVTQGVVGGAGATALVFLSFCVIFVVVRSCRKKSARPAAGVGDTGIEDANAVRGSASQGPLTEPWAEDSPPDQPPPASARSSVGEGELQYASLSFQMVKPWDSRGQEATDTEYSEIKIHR

Take `CNC(=O)CS(=O)(=O)Cc1coc(-c2ccc(F)cc2)n1`: the Percent Effect was -2.82% in [1]; 5.41% in test [2]; -2.17% in test [3]; 1.48% in test [4]; 3.67% with Trypanosoma cruzi; 2.38% in [5]. Further, the Percent Effect was 7.59% in test [6]; -3.27% in the test listed under Homo sapiens; 5.82% in [7]; 12.2% in test [8]; -1.98% in [9].

Consider `CC(=O)c1cn(CCC(=O)NCCC(=O)O)c2ccccc12`, for which the Percent Effect was 0.0873% in test [1]; 9.33% in test [2]; 1.48% in test [3]; 3.5% in [4]; -3.14% in the test with Trypanosoma cruzi; -6.16% in test [5]. In addition, the Percent Effect in [6] is 15.5%; in the test filed under Homo sapiens, 0.418%; in [7], 9.52%; in test [8], 17.9%; in test [9], -3.67%.

Take `COCCN1CCN(C(=O)c2ccncc2F)Cc2cccnc21`: the Percent Effect in test [1] is 2.77%; in test [2], 6.67%; in [3], 4.36%; in [4], -2.01%; in the test on Trypanosoma cruzi it was -10.6%; in test [5], -1.58%. The Percent Effect was 20.3% in test [6]; 0.197% in the test listed under Homo sapiens; 3.17% in test [7]; -5.13% in test [8]; -10.5% in test [9].

Consider `CNS(=O)(=O)c1cccc(C(C)NCc2cccc(OC)c2)c1` (stereo not drawn), for which the Percent Effect in [1] is -3.08%; in [2], -5.41%; in test [3] it was 4.16%; in test [4], -2.94%; in the test on Trypanosoma cruzi, -4.3%; in test [5] it was -0.417%. For the same compound, the Percent Effect in test [6] is 4.31%; in the test listed under Homo sapiens, 11.2%; in test [7], 0%; in test [8], -8.54%; in test [9], -3.26%.

As to `CCOCC(=O)N1C[C@@H](NC(C)=O)[C@H](c2ccc(OC)cc2)C1`, the Percent Effect in test [1] was -0.132%; in [2], 5.33%; in [3], -8.83%; in test [4], 9.11%; with Trypanosoma cruzi, 2.63%; in test [5], 18.8%. Also, the Percent Effect in [6] is 15.2%; in the test listed under Homo sapiens, 14.1%; in test [7] it was 7.1%; in test [8] it was 18.5%; in [9] it was -1.7%.

`Cc1nn(C)c(N2CCOCC2)c1CNC(C)c1cccnc1` (stereo not drawn): the Percent Effect is -3.55% in [1]; 6.94% in [2]; -10.5% in [3]; 21.7% in test [4]; 2.62% with Trypanosoma cruzi; 7.95% in test [5]. Further, the Percent Effect in test [6] was 11.4%; in the test listed under Homo sapiens it was -22.8%; in test [7], 3.16%; in test [8], 10.3%; in test [9], -6.39%.

For `CC(C)(C(=O)NCC(N)=O)c1ccccc1F`, the Percent Effect in [1] is -2.75%; in test [2], -1.39%; in test [3] it was -0.917%; in test [4], -6.27%; in the test with Trypanosoma cruzi, -3.98%; in test [5] it was -17.7%. Besides, the Percent Effect was 6.67% in [6]; -3.33% in the test filed under Homo sapiens; 2.1% in [7]; 0% in test [8]; -1.29% in test [9].

With `CC(C)(C)C(=O)NCCn1ccc(-c2ccncc2)n1`, the Percent Effect is -2.96% in test [1]; 2.74% in test [2]; -5.12% in test [3]; 4.58% in test [4]; 3.33% in the test on Trypanosoma cruzi; 11.4% in test [5]. For the same compound, the Percent Effect in test [6] was 9.23%; in the test listed under Homo sapiens, 21.9%; in test [7], 1.07%; in test [8] it was 2.5%; in test [9] it was -2.64%.

The values above are taken from ChEMBL document CHEMBL3988442, “University of Dundee, Small-Polar-MMV Screening Library” (2021).
